Experiment [1] in a line: resazurin metabolic signal in HepG2 cells – cell-based, resazurin fluorescence, 24 h, PK04 Diversity Set, profiling panel (AID 1172). Further: test concentration not given here. Conditions: HepG2 viability, higher = more signal. Background: Resazurin is reduced to fluorescent resorufin, in cell work by metabolically active cells.
Experiment [2] in a line: budding yeast growth changes without added modifier – OD600, strain BY4716, 24 h, basal condition, primary screen (AID 1173). The note with it: S. cerevisiae BY4716 growth, OD600, 24 h; higher = more signal, called active from +8 up or from −8 down.
Experiment [3] can be described thus: viability profiling in MM1S myeloma cells – cell-based, resazurin fluorescence, basal, 24 h, PK04 Diversity Set, profiling panel (AID 1174).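 Further: MM1S multiple myeloma cell line; test concentration not given here.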 The note with it: higher = more signal, called active from +8 up or from −8 down.
For experiment [4], the target named is Dihydroorotate dehydrogenase (quinone), mitochondrial (Plasmodium falciparum (isolate 3D7)) (UniProt Q08210). Description: inhibition of P. falciparum DHODH – biochemical, C-terminal His tag, absorbance 600 nm, primary screen (AID 1175).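 Further: recombinant parasite enzyme with a five histidine tag at its C terminus; test concentration not given here.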 Conditions: PfDHODH enzyme, DCIP absorbance 600 nm; higher = more signal, called active from +8 up or from −8 down.
The nature of experiment [5]: inhibition of PAO1 biofilm formation – strain PAO1, LB-PBS medium, absorbance 600 nm, primary screen (AID 1176). Further: test concentration not given here. Conditions: P. aeruginosa PAO1 growth/biofilm, A600, 12 h; higher = more signal.
The nature of experiment [6]: growth modulation of vineyard yeast isolate – strain RM11-1a, OD600, basal, 24 h, primary screen (AID 1177).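 Further: cultures grown under basal conditions with no added stressor; test concentration not given here.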 Conditions: S. cerevisiae RM11-1a growth, OD600, 24 h; higher = more signal, called active from +8 up or from −8 down.
Experiment [7] is described as follows: growth of efflux-deficient E. coli DRC39 – strain DRC39, OD650, 24 h, E. coli filamentation inducers, primary screen (AID 1178).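 Further: growth measured as culture turbidity by optical density at 650 nm; test concentration not given here.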 The note with it: E. coli DRC39 acrAB, higher = more signal, called active from +8 up or from −8 down.
Experiment [8] can be described thus: growth of efflux-deficient E. coli DRC39 – strain DRC39, OD650, 48 h, E. coli filamentation inducers, primary screen (AID 1179).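 Further: screen aims at cell division blockers that make cells filament.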 Conditions: E. coli DRC39 delta-acrAB growth, higher = more signal, called active from +8 up or from −8 down.
Experiment [9] is described as follows: viability profiling in RPMI8226 myeloma cells – cell-based, resazurin fluorescence, basal, 24 h, PK04 Diversity Set, profiling panel (AID 1180).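 Further: RPMI8826 multiple myeloma cell line at 5000 cells per well; test concentration not given here.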 Conditions: higher = more signal.
Experiment [10] has as its target E3 ubiquitin-protein ligase XIAP (Homo sapiens) (UniProt P98170). Nature of the experiment: small molecules binding XIAP protein – biophysical, small-molecule microarray, fluorescence 635 nm, primary screen (AID 1181).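 Further: score merges 667 nm emission and signal to noise over triplicate slides.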 Conditions: higher = more signal.

The source made the active and inactive calls. Unless noted, how the calls were made is not given here.

E3 ubiquitin-protein ligase XIAP (Homo sapiens), sequence (P98170 whole entry, looked up): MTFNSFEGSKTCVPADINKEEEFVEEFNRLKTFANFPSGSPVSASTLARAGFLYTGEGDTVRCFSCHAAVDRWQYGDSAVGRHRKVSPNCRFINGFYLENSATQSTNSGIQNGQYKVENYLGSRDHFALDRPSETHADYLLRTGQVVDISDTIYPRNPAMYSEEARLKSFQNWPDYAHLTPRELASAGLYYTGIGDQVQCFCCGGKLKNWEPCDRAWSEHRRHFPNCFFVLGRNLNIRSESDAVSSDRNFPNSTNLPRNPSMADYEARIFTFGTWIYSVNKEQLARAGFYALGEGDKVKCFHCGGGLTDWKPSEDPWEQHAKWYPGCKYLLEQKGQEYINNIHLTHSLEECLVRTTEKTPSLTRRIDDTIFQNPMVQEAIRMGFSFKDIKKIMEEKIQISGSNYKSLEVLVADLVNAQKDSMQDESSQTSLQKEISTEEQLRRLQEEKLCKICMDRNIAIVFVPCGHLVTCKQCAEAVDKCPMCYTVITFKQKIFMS
Dihydroorotate dehydrogenase (quinone), mitochondrial (Plasmodium falciparum (isolate 3D7)), sequence (Q08210 whole entry, looked up): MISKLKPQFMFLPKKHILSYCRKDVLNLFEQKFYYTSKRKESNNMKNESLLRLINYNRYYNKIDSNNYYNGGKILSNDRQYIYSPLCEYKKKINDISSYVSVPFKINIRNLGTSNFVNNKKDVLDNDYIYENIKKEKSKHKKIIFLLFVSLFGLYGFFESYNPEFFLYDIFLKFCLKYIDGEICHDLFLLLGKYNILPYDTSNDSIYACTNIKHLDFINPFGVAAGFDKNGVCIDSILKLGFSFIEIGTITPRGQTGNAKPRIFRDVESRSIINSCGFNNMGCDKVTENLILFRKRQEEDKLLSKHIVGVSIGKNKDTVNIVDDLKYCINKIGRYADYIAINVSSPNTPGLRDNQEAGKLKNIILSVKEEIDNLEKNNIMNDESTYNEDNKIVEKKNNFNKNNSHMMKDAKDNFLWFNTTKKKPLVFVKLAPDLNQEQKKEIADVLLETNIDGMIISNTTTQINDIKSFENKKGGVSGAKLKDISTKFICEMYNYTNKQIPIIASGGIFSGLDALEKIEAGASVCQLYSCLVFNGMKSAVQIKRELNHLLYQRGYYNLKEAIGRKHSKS

`CCCCCN1CC=CC23O[C@@H]4C=CCCOC(=O)C4[C@H]2C(=O)N(CCCO)[C@@H]3C1=O` (stereo not given in full): the z-score in [1] is 0.457; in experiment [2], -0.613 (inactive); in [3] it was 0.435 (inactive); in experiment [5], -0.289 (inactive); in experiment [6], -0.126 (inactive); in [7], -0.761 (inactive). In addition, the z-score in experiment [8] was -0.251 (inactive); in experiment [9] it was -0.0665. In addition, the composite z-score in experiment [4] is -1.36 (inactive); in experiment [10], -0.162.

In the case of `COC(=O)[C@@]1(Cc2ccc(OC)cc2)[C@H]2c3cc(C(=O)N(C)C)n(CCSCCO)c3C[C@H]2CN1C(=O)c1ccccc1`, the z-score in experiment [1] was 0.123; in [2], 0.32 (inactive); in [3], -0.415 (inactive); in experiment [5] it was 0.852 (inactive); in experiment [6], -0.459 (inactive); in [7], 0.219 (inactive). Moreover, the z-score in [8] was -0.143 (inactive); in experiment [9] it was -0.409. In addition, the composite z-score in [4] was -0.669 (inactive); in experiment [10], -0.0062.

With `C=CCN1C(=O)[C@@]2(O[C@@H](CCO)[C@H]([Si](C)(C)c3ccc(OC)cc3)[C@H]2C)c2cc(NC(C)=O)ccc21`, the z-score is -0.865 in experiment [1]; -1.47 (inactive) in experiment [2]; -1.6 (inactive) in experiment [3]; -0.188 (inactive) in [5]; 1.48 (inactive) in experiment [6]; 0.166 (inactive) in [7]. The z-score in experiment [8] was 0.121 (inactive); in experiment [9], -1.43. Further, the composite z-score in experiment [4] is -1.13 (inactive); in [10] it was 0.436.

As to `CCOC(=O)N1C(c2ccc(OCCCO)cc2)=NC(C(=O)OC)N1C(=O)OCC` (stereo not given), the z-score in experiment [1] is 0.33; in experiment [2], -0.445 (inactive); in experiment [3] it was 0.715 (inactive); in experiment [5] it was -0.565 (inactive); in experiment [6] it was -1.08 (inactive); in experiment [7] it was 0.857 (inactive). Further, the z-score in [8] was 1.52 (inactive); in experiment [9] it was 0.96. For the same compound, the composite z-score is -0.294 (inactive) in [4] and 0.0707 in experiment [10].

Regarding `CC(c1ccccc1)C(O)C1C=CC2C(=O)N(Cc3ccccc3)C(=O)C2N1n1cnnc1` (stereo not given), the z-score in experiment [1] is -0.69; in experiment [2] it was -6.59 (inactive); in experiment [3], -0.652 (inactive); in [5], 0.492 (inactive); in experiment [6], 0.263 (inactive); in [7], -0.491 (inactive). Moreover, the z-score is -2.39 (inactive) in experiment [8] and -0.161 in experiment [9]. Besides, the composite z-score is 0.381 (inactive) in experiment [4] and 0.456 in [10].

Consider `CC(C)(C)OC(=O)CC[C@]1(C(=O)NCC(O)CO)N=C(c2ccc(OCCCO)cc2)O[C@H]1c1ccccc1CN=[N+]=[N-]` (stereo not given in full), for which the z-score in experiment [1] is -0.206; in experiment [2], -0.694 (inactive); in [3], -0.918 (inactive); in experiment [5], 1.65 (inactive); in experiment [6] it was -0.591 (inactive); in experiment [7], -0.185 (inactive). The z-score in experiment [8] is -0.659 (inactive); in [9], -0.483. The figures for the composite z-score in [4] and in [10] were -0.59 (inactive) and 0.049, respectively.

In the case of `COC(=O)[C@@]1(Cc2ccc(OC)cc2)[C@H]2c3cc(C(=O)N4CCCC4)n(CCc4ccccn4)c3C[C@H]2CN1C(=O)c1ccccc1`, the z-score in experiment [1] is -0.608; in experiment [2], 1.17 (inactive); in experiment [3], -1.55 (inactive); in experiment [5], 1.5 (inactive); in experiment [6] it was 0.664 (inactive); in experiment [7], -0.784 (inactive). The z-score in experiment [8] was -0.912 (inactive); in [9] it was -2.73. Also, the composite z-score in experiment [4] is -0.362 (inactive); in experiment [10], 0.0976.

`COc1ccccc1CN1C(=O)c2ccccc2[C@](Cc2ccccc2I)(C(=O)NCc2ccccc2)[C@@H]1c1ccc(CO)cc1`: the z-score in experiment [1] was -0.583; in experiment [2], 0.511 (inactive); in experiment [3], -1.05 (inactive); in experiment [5], 0.0993 (inactive); in experiment [6], -0.283 (inactive); in experiment [7] it was -0.331 (inactive). The values for the z-score in experiment [8] and in experiment [9] were 0.363 (inactive) and -1.12, respectively. Besides, the composite z-score was -0.141 (inactive) in [4] and -0.16 in [10].

As to `CCCNC(=O)[C@@]1(C)c2ccccc2C(=O)N(Cc2ccc(OC(F)(F)F)cc2)[C@H]1c1ccc(CO)cc1`, the z-score in [1] was -0.0818; in experiment [2], -0.0169 (inactive); in experiment [3] it was -0.0521 (inactive); in experiment [5], 0.251 (inactive); in [6] it was -0.277 (inactive); in experiment [7] it was 0.484 (inactive). Further, the results for the z-score in experiment [8] and in experiment [9] were 1.28 (inactive) and 0.325, respectively. Besides, the results for the composite z-score in [4] and in [10] were 0.263 (inactive) and -0.0599, respectively.

`O=C1OCC=C[C@H]2OC34C=CCN(c5ccc(Cl)cc5)C(=O)[C@H]3N(CCCO)C(=O)[C@@H]4[C@@H]12` (stereo not given in full): the z-score is -0.458 in experiment [1]; -0.857 (inactive) in [2]; -0.393 (inactive) in [3]; 0.276 (inactive) in [5]; 0.123 (inactive) in experiment [6]; 0.958 (inactive) in experiment [7]. Besides, the z-score in [8] was 0.579 (inactive); in experiment [9], 0.0679. Moreover, the composite z-score in [4] was -0.486 (inactive); in [10], 0.0593.

In the case of `Cc1ccc(S[C@]2(C(=O)NCC(C)C)CC(=O)N(Cc3ccccc3)[C@@H]2c2ccc(CO)cc2)cc1`, the z-score in experiment [1] was 0.408; in experiment [2], -0.841 (inactive); in experiment [3], 0.559 (inactive); in [5], 0.525 (inactive); in experiment [6], -0.341 (inactive); in [7], 0.298 (inactive). For the same compound, the z-score is -0.667 (inactive) in experiment [8] and 0.505 in experiment [9]. Also, the composite z-score is -0.586 (inactive) in experiment [4] and 0.104 in experiment [10].

On to `C=CCOC(=O)[C@@H]1[C@H]2C(=O)O[C@H](c3ccccc3)[C@H](c3ccccc3)N2[C@H](c2ccc(OCCOC(=O)[C@H]3C[C@H]4C(=O)N[C@@H](CCCC[N+](C)(C)C)C(=O)N4[C@H]3c3cccc(OCCO)c3)cc2)[C@@]12C(=O)Nc1ccc(I)cc12`, for which the z-score in [1] is -0.0059; in experiment [2], 1.68 (inactive); in experiment [3] it was -1.05 (inactive); in experiment [5], 3.37 (inactive); in [6], 1.12 (inactive); in experiment [7] it was -0.708 (inactive). The z-score was -1.23 (inactive) in [8] and -0.521 in experiment [9]. Further, the composite z-score is -0.483 (inactive) in [4] and 0.104 in experiment [10].

For `CC(C)C[C@@H]1NC(=O)[C@@H]2C[C@H](C(=O)NCCCCN(C)C)[C@H](c3ccc(O)cc3)N2C1=O`, the z-score is 0.955 in [1]; 0.463 (inactive) in experiment [2]; 0.396 (inactive) in experiment [3]; -0.475 (inactive) in [5]; 0.505 (inactive) in [6]; -0.113 (inactive) in experiment [7]. Further, the values for the z-score in [8] and in [9] were -0.401 (inactive) and 0.0109, respectively. For the same compound, the values for the composite z-score in [4] and in experiment [10] were -0.0312 (inactive) and 0.102, respectively.

These data come from PubChem BioAssay.
